The list is not random: actives were taken first. Their share in the collection is about 1.5%.
MCL1-BIM inh = inhibitors of MCL1 binding to BIM-BH3, primary screen, biochemical, fluorescence polarization. inhibition, % at 10.9 µM. GST-MCL1 / FITC-Bim-BH3 fluorescence polarization. Induced myeloid leukemia cell differentiation protein Mcl-1 (Homo sapiens), Q07820. AID 2057, 2009. actives 0.68% (n = 320,000);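 active = inhibition above the mean inhibition of all tested compounds plus 3 SD, set per campaign, cut at about 40% in these data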;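 also: 0% = DMSO wells and 100% = unlabeled Bim-BH3 peptide control; higher means more loss of mP so more displacement of Bim peptide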
BCLXL inh = inhibitors of human Bcl-xL, primary screen, biochemical, fluorescence polarization, HTS; GST-Bcl-xL / FITC-Bim BH3 peptide fluorescence polarization; inhibition, % at 10.9 µM; actives 0.7% (n = 320,000); AID 2129, 2009;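 active = inhibition above the mean of all tested compounds plus 3 SD, cutoff set per campaign, cut at about 30% in these data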;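 also: 0% = DMSO wells and 100% = unlabeled Bim-BH3 peptide competitor; inhibitors lower millipolarization by displacing the labeled peptide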
eLon inh = inhibitors of E. coli Lon protease, primary screen, biochemical, fluorescence polarization | P0A9M0 | purified E. coli Lon protease | inhibition, % at 7.94 µM | actives 0.42% (n = 360,000); in the data active = inhibition above about 13%, passing the limit was not always enough;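 also: 0% = enzyme with probe and DMSO and 100% = no enzyme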
Target sequence (P0A9M0 whole entry, looked up): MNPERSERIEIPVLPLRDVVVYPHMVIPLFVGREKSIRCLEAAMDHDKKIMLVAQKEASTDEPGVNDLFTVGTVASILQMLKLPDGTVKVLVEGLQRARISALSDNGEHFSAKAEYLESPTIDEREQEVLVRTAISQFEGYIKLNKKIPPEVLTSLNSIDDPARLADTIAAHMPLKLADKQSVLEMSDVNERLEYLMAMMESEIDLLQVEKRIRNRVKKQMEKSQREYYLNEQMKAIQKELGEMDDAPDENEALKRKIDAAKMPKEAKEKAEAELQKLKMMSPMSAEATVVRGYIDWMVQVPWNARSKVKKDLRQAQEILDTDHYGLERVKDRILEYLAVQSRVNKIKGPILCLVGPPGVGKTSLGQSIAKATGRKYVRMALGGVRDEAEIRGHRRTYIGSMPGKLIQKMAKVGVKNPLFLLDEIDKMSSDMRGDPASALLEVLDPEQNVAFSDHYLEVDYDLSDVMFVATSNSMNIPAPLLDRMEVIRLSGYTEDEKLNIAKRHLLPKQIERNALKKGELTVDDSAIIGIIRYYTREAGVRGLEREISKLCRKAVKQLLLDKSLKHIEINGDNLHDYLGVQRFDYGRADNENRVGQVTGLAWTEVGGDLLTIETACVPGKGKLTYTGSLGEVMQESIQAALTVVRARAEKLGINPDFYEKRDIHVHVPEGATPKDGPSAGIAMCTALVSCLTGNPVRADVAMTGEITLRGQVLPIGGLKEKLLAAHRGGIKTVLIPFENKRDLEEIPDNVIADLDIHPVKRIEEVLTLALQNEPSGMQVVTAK
GLD-1 TGE inh = GLD-1/TGE RNA complex disruptors, primary screen, biochemical, fluorescence polarization; Female germline-specific tumor suppressor gld-1 (Caenorhabditis elegans), Q17339; purified GLD-1 + fluorescein TGE RNA; inhibition, % at 5.96 µM; actives 0.44% (n = 320,000); AID 2280, 2010;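 active = percent inhibition above a per-plate cutoff, the plate mean of test compounds plus 3 SD, cut at about 30% in these data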;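 also: 0% = DMSO wells with GLD-1 and probe and 100% = wells lacking GLD-1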
EBV gp42 inh = Epstein-Barr virus gp42 inhibitors, primary screen, biochemical, uHTS, fluorescence polarization; Glycoprotein 42 (Epstein-Barr virus (strain AG876)), Q1HVG2; Fluorescence polarization binding assay, mP read-out; inhibition, % (tested at 21.74 µM); actives 0.42% (n = 220,000); AID 1085, 2008; in the data active = inhibition above about 50%
MEX-5 binding = MEX-5 zinc finger RNA-binding disruptors – biochemical, C. elegans, fluorescence polarization, MLPCN library, primary screen; Zinc finger protein mex-5 (Caenorhabditis elegans), Q9XUB2; MEX-5/FITC-TCR2 RNA binding; active compounds read low; activity score (negative = inhibition of binding), % at 10 µM; actives 0.38% (n = 300,000); AID 1832, 2009;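 active = inhibition past about -25% in most replicates, and total fluorescence under double the plate's negative control median, limit read from the data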;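 also: 0% = DMSO and -100% = 5 µM competing unlabeled TCR2 RNA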
eLon confirm = E. coli Lon protease inhibitor retest, confirmation, biochemical, fluorescence polarization; shares compounds with eLon inh; purified E. coli Lon; inhibition, % at 7.94 µM; actives 31% (n = 1,400); AID 602230, 2012; in the data active = inhibition above about 16%;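 also: 0% = enzyme with probe and DMSO and 100% = no enzyme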
The depositor's hits bear a star; · = no result given; + = active, no number.

SMILES	MCL1-BIM inh	BCLXL inh	eLon inh	GLD-1 TGE inh	EBV gp42 inh	MEX-5 binding	eLon confirm
O=C1c2cccc3cccc(c23)C(=O)N1c1nccs1	-2	-2	-5	8	-23	0	·
CC(C)CN1CCN(C(=O)CCc2nnc(Cc3c[nH]c4ccccc34)o2)[C@@H](C)C1=O	·	·	-7	·	·	3	·
Cc1cc2oc(=O)cc(CN3CCN(Cc4ccccc4)CC3)c2cc1Cl	-20	-4	21*	-4	-3	-1	-16
C/C(=C\C(=O)c1ccccc1)Nc1ccc(O)cc1	18	16	12	20	-8	-2	·
COc1ccc(CC(=O)Nc2cc(Cl)ccc2C(=O)O)cc1	1	5	2	-3	1	-2	·
COc1ccc(C(NC(=O)C2CCN(Cc3ccc(Oc4ccccc4)cc3)CC2)c2ccccc2C)cn1 (configuration not stated)	·	·	15*	·	·	·	-7
CN1CCN(C2=Nc3cc(Cl)ccc3Nc3ccccc32)CC1	-1	2	-1	0	5	0	·
CC(NC(=O)NC(=O)c1ccc(F)cc1)C1CC1 (configuration not stated)	·	·	26*	2	·	·	-4
CC12CCC(C(=O)NNC(=O)c3ccc(Br)cc3)(OC1=O)C2(C)C (configuration not stated)	5	3	18*	-5	·	-1	-17
O=C(NCc1ccccc1)c1cc(C2CCCCN2S(=O)(=O)c2cccc3cccnc23)on1 (configuration not stated)	·	·	2	·	·	·	·
CC1CC(C)CN(C(=O)COC(=O)COc2ccc(C#N)cc2)C1 (configuration not stated)	·	·	11	-9	·	·	·
CCOC(=O)N(C)OC(=O)Nc1ccc(Cl)c(Cl)c1	12	8	19*	3	-8	-3	25*
CC(C)c1onc(C(=O)Nc2cccnc2Cl)c1[N+](=O)[O-]	11	4	19*	-1	7	1	-17
Cc1cccc(N2N=C(C(=O)O)CCC2=O)c1	1	5	37*	-1	·	0	2
O=C(C[C@H]1C/C=C\CC[C@H](Cc2ccc(F)cc2)C(=O)OC[C@H]2CCCN2C1=O)N[C@@H](CO)Cc1ccccc1	·	·	40*	2	·	·	5
CCOC(=O)C1CCCN(C(=O)c2ccc(S(=O)(=O)Nc3ccccc3OC)cc2)C1 (configuration not stated)	2	3	21*	4	·	·	-11
CCOC(=O)COn1c(=O)c(-c2ccc(F)cc2)[n+]([O-])c2ccccc21	·	·	0	·	·	-2	·
COc1cc(C(=O)NC(=S)Nc2ccc(Cl)cn2)cc(OC)c1OC	2	2	-7	-3	·	1	·
C=CCOc1ccc(C2C(C(=O)c3ccco3)=C(O)C(=O)N2CCCN(CC)CC)cc1 (configuration not stated)	14	13	-9	-1	-14	-1	·
CCN1CCN(c2nc3ccccn3c(=O)c2C=O)CC1	30	31*	20*	11	·	-8	-3
CC(=O)ON1C(C)(C)CC(OC(=O)c2ccccc2)CC1(C)C	-3	0	-5	0	-12	-1	·
Cn1ncc(Cl)c1C(=O)NNC(=O)Nc1cccc2ccccc12	·	·	1	·	·	·	·
Cc1nnc(NC(=O)CSc2nc3c(c(=O)n2CCc2ccccc2)SC(C)C3)s1 (configuration not stated)	-8	-4	-11	6	-5	1	·
Cc1cccc(Nc2nc(N)nc(CN3CCN(Cc4ccc5c(c4)OCO5)CC3)n2)c1	11	5	19*	4	6	-1	-1
O=C(NCCc1nnc2ccc(N3CCCC3)nn12)c1ccccc1	-3	1	19*	-1	·	-2	-4
SMILES	MCL1-BIM inh	BCLXL inh	eLon inh	GLD-1 TGE inh	EBV gp42 inh	MEX-5 binding	eLon confirm
NC1=Nc2cccc3cccc1c23	27	25	29*	20	-7	·	17*
COc1cccc(NC(=O)CN(C)C(=O)Cc2n[nH]c(=O)c3ccccc23)c1	2	4	19*	1	·	·	-6
O=C(CNC(=O)c1ccc(Br)o1)NNC(=O)c1ccccc1	·	·	96*	·	·	·	4
COc1ccc(C(C)=O)c2c(O)cccc12	-9	0	1	7	7	-2	·
CCOC(=O)C1=CCN(S(=O)(=O)c2ccccc2Br)C1c1cccc(C)c1 (configuration not stated)	·	·	1	·	·	·	·
Fc1cc(Br)ccc1Nc1nc2ccccc2n2nnnc12	-4	1	-68	-3	-22	-1	·
CCn1cnc2cc(NCc3ccc(C)cc3)ccc21	10	6	117*	-3	-7	-3	1
O=C(CSc1nc2ccccc2o1)c1ccccc1	-7	-2	53*	-2	-20	0	24*
COc1ccc(C(=O)N=S2CCN(C(=O)c3ccc(Cl)cc3)CC2)cc1	-8	-3	103*	-1	-13	-2	12
CN1CCc2c(sc(NC(=O)c3ccc(C(=O)c4ccccc4)cc3)c2C(N)=O)C1	-9	-6	45*	-6	·	-23	-46
O=C(O)CC/C(=C\c1ccc2c(c1)OCO2)c1nc2ccccc2s1	9	13	26*	28	·	-4	-17
Cc1cc(Br)cn2c(Cc3ccsc3)c(-c3cccc(Cl)c3)nc12	·	·	-5	·	·	·	·
Cc1c(C2Nc3ccccc3NC3=C2C(=O)CC(C)(C)C3)cnn1C (configuration not stated)	15	16	144*	11	-18	-5	2
CN(c1ccccc1C(=O)NCc1ccccc1Cl)S(=O)(=O)c1ccccc1	4	5	-2	-3	·	2	·
COc1c(Br)cc(/C=N/n2c(-c3ccccc3)n[nH]c2=S)c(O)c1Br	11	-7	19*	7	·	0	-11
Cc1cc(C)n2nc(C(=O)OCC(=O)NCc3ccccc3)nc2n1	-6	-2	7	1	·	·	·
CC1=C(C)CC(C(=O)NCc2c(F)cccc2Cl)C(C(=O)O)C1 (configuration not stated)	7	0	8	-4	·	1	·
CCn1c(CC(=O)Nc2ccccc2F)nnc1SCC(=O)NC1CCCC1	-1	-6	17*	0	·	1	5

Screening results: PubChem, several laboratories
